Source: PubChem (National Center for Advancing Translational Sciences (NCATS))
Many of the other results were omitted from the sample, so hits are more common in it than they were.
Shiga toxin inh = A qHTS for Small Molecule Inhibitors of Shiga Toxin; AID 2315, 2010; inhibition, % at 38.7 µM; 9.2% of 290,000 active; Vero cells, Shiga toxin protein synthesis inhibition reporter; in the data active = inhibition mostly above about 28%, no sharp cut-off; inactive = mostly below about 43%; note: 0% is about no effect
LASV entry inh = qHTS for Inhibitors of binding or entry into cells for Lassa Virus; AID 540256, 2011; Potency, µM (highest dose often 37.9 µM), without a hit: at the top dose activity change, negative = inhibition, usual class: inhibitors; Lassa virus pseudotype entry inhibition, cell reporter; 1.2% of 300,000 active; calls by dose curve; tested in HEK293 cells; note: potency is the fitted concentration of half-maximal effect; % is set by controls: 0 for no effect and ±100 for the full control effect; nearly all actives have a fitted effect of over 50% in size
AMA1 RON2 block = qHTS for Inhibitors of AMA1-RON; Towards Development of Antimalarial Drug Lead: Primary Screen; AlphaScreen AMA1-biotinylated RON2 peptide binding; 0.2% of 360,000 active; Potency, µM (series often up to 58.2 µM), without a hit: at the top dose activity change, negative = inhibition, usual class: inhibitors; active = well fitted inhibition curve with a large enough effect; inconclusive = small, poorly fitted or top-dose-only effect; inactive = no such curve, though single readings can be large or run the other way;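 note: potency is the fitted concentration of half-maximal effect; 0% = vehicle wells and -100% = peptide control; nearly all actives have a fitted effect of over 45% in size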
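AMA1 (3D7) with his tag at 25 nM final met compounds first, then biotinylated RON2 peptide at 25 nM; detection used donor plus acceptor beads, 10 µg/mL apiece, read by AlphaScreen after 30 min at room temperature.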
Cycloheximide cs = Cycloheximide Counterscreen for Small Molecule Inhibitors of Shiga Toxin | AID 2314, 2010 | max response, % | 12% of 300,000 active | cell reporter, cycloheximide protein synthesis inhibition counterscreen; in the data active = max response mostly above about 13%, no sharp cut-off; inactive = mostly below about 14%; note: read at 38.3 µM for the half of the compounds with a filed dose; 0% is about no effect
MARV entry inh = qHTS for inhibitors of binding or entry into cells for Marburg Virus; Marburg virus pseudotyped entry inhibition, cell reporter; 1.8% of 300,000 active; Potency, µM (titrated, usually from 37.8 µM), for the others: top-dose activity change, negative = inhibition, usual class: inhibitors; calls by dose curve; tested in HEK293 cells; note: potency is the fitted concentration of half-maximal effect; % is set by controls: 0 for no effect and ±100 for the full control effect
* marks the source's active call; other numbers are inactive results; ? = inconclusive; . = not tested or not shown; + = active, no number; [ ] = remark or other dose.

SMILES	Shiga toxin inh	LASV entry inh	AMA1 RON2 block	Cycloheximide cs	MARV entry inh
Cc1cccc(C(=O)c2cn[nH]c2-c2ccc(C)cc2O)c1	.	-1%	80%	-2	-1%
COc1ccc(N=Cc2c(O)c3ccccc3oc2=O)cc1	61*	.	14%	32*	-1%
Cc1cc(Cl)ccc1OCC(=O)Nc1ccccc1CO	50*	?	6%	25*	3%
O=C(O)CCC(=O)Nc1sc2c(c1C(=O)Nc1ccccc1)CCCCC2	40*	?	29%	10	?
NC(=O)Cc1nc(-c2ccc(Br)cc2)cs1	37*	0%	-3%	21	10%
C/C(=N\NC(=O)c1cccc(Cl)c1)C1C(=O)c2ccccc2C1=O	73*	?	49%	52*	-14%
Cn1c(-c2ccc(F)cc2)cnc1NCc1ccc(F)cc1F	23*	.	-18%	13	.
COCCNC(=S)N(C)C1(c2ccccc2Cl)CCCCC1=O (centres undefined)	19	28%[46.1 µM]	9%	6	13%[46.1 µM]
COc1ccc(OCC(=O)NC2CCCCCCC2)cc1	42*	7%[46.1 µM]	6%	27*	?
Cc1cc(C(=O)NNS(=O)(=O)c2cccc(Cl)c2)nn1C(C)(C)C	19	.	0%	-2	.
C/C(=N/NC(=O)c1ccco1)c1ccc(Br)s1	35*	.	27%	26*	.
CN(C)c1ccc(-c2ccnc3c2CC(C)(C(=O)Nc2cccc(N(C)C)c2)O3)cc1 (centres undefined)	.	.	18µM*	.	.
O=C(Nc1nnc(S(=O)(=O)N2CCc3ccccc32)s1)c1cccc(Cl)c1	.	14%[46.1 µM]	.	.	.
COC(=O)c1ccc(OC(=O)c2cccnc2)cc1	-1	0%	1%	-3	10%
O=C(NCCN1C(=O)S/C(=C/c2cccnc2)C1=O)c1cccs1	.	.	6%	.	.
O=c1c2sc(-c3ccccc3)cc2nc2n1CCC2	26*	?	-6%	24*	4.5µM*
Cc1ccc(C2=NC3(CCCC3)NC2=S)cc1	91	?	34%	22*	16%[46.1 µM]
CC(=O)C1=C(O)C(=O)N(CCCN2CCOCC2)C1c1ccccc1[N+](=O)[O-] (centres undefined)	105*	15%	30%	35*	?
Cc1ccc(S(=O)(=O)N2[C@H](C(C)C)[C@H]3[C@H]4C(=O)N(c5ccccc5)C(=O)[C@H]4CC(=O)[C@H]3[C@@H]2c2ccccc2)cc1	.	.	3%	.	.
COCCNC(=O)CCC(=O)N1Cc2cccc(OC)c2Oc2ncccc21	.	-1%[46.1 µM]	.	.	.
COc1ccc(N=C/C=C2\C=C(c3ccccc3)OC(C)(C)O2)cc1	44	-24%	?	17*	?
COc1cccc(-c2nc(CS(=O)(=O)CC(=O)Nc3ccccc3Cl)c(C)o2)c1	8	-4%[46.1 µM]	11%	2	-28%[46.1 µM]
CCc1ccc(NC(=O)CSC2=C(C#N)[C@H](c3ccco3)C3=C(CCCC3=O)N2)cc1	.	.	.	.	-29%
COc1ccc(S(=O)(=O)NC(=O)C2(C)CCN2C(=O)Cc2cc(F)ccc2F)cc1 (centres undefined)	.	.	34%	.	.
CSc1ccccc1NC(=O)c1cc2ncc(Br)cn2n1	94*	.	14%	18*	.
SMILES	Shiga toxin inh	LASV entry inh	AMA1 RON2 block	Cycloheximide cs	MARV entry inh
Fc1ccc(/C=N/NC2=Nc3cccc4cccc2c34)cc1	81*	?	-20%	43*	?
COc1cc(NC(=O)Nc2cccc(Cl)c2)c(C(=O)O)cc1OC	21	.	-2%	-2	.
N/C(=N\OC(=O)Cc1ccc(-c2ccccc2)cc1)c1ccccn1	72*	?	19%	36*	4%
COc1ccc(C(=O)CCc2nc3ccccc3s2)cc1	41*	6%	-5%	50*	29%
COc1cccc(Nc2ncnc3sc(C)cc23)c1	75*	.	6%	41*	.
C/C(=N\N1CCN(C2c3ccccc3-c3ccccc32)CC1)c1cccnc1	-14	14%	?	-2	-1%
c1ccc(CSc2n[nH]c(-c3ccco3)n2)cc1	81*	?	-12%	20*	16%
O=C(C1CCN(Cc2ccc(F)cc2)CC1)N1CCN(C/C=C/c2ccccc2)CC1	-18	?	-9%	-3	?
Cc1nc(C)c(-c2csc(Nc3cccc(O)c3)n2)s1	35*	-16%	-6%	45*	?
NCCCC[C@H](NC(=O)C1CCNCC1)c1nnc(CN)o1	-11	.	.	1	.
Cc1cn2c(=O)cc(COC(=O)c3cccc(NC(=O)COc4ccccc4Cl)c3)nc2s1	.	29%[46.1 µM]	.	.	.
COCCNC(=O)c1ccc2ccccc2n1	33	1%	13%	27*	28%
CCC(=O)c1ccc(OCc2ccc(C#N)cc2)cc1	77	9%	4%	28*	-5%[46.1 µM]
CC(=O)c1cccc(NC(=O)c2ccc3nc(C(C)C)oc3c2)c1	.	17%[46.1 µM]	.	.	.
COc1ccc(-c2csc(N3CCN(C(=O)c4ccccc4)CC3)n2)cc1	13	-13%	-19%	-2	?
Fc1ccc2c(c1)[C@H]1OCC[C@H]1[C@@H](c1ccco1)N2	8	-7%	-14%	5	-7%
O=C1CCCC2=C1C(c1ccncc1)c1c(nc(SCc3ccccc3Cl)[nH]c1=O)N2 (centres undefined)	-2	?	-10%	6	10µM*
COc1ccccc1NC(=O)CSc1oc(-c2ccccc2)nc1S(=O)(=O)c1ccccc1	.	-28%[46.1 µM]	.	.	?
c1ccc(CN2CCN(C3CCCSc4ccccc43)CC2)cc1 (centres undefined)	.	?	?	.	16µM*
O=C(CNc1ccc(Br)cc1)c1ccccc1	21	28%	-6%	18*	3%
CCOC(=O)c1c[nH]c2c3c(ccc2c1=O)CCCC3	45	1%	-8%	22*	?
COCCNC(=S)N/N=C(\C)c1ccc(O)cc1	-3	-30%	23%	2	0%
CS(=O)(=O)N1CCC(C(=O)Nc2ccc(OCc3ccccc3)cc2)CC1	23	-5%	10%	0	-1%
COc1ccc(CNC(=O)c2ccc3nccnc3c2)cc1	-16	20%	-18%	-1	12%
O=C(CSc1nnc(-c2ccc3c(c2)OCO3)o1)Oc1ccccc1	.	9%[46.1 µM]	.	.	14%[46.1 µM]
Cc1ccc(C(=O)Nc2nnc(NC(=S)Nc3ccccc3)s2)cc1	19	4%	47%	3	?
